According to PubChem BioAssay AID2570 (National Center for Advancing Translational Sciences (NCATS), 2010):
“And” between values parts separate entries of the source, which are not always exact repeats. Equal entries are not always repeated. Inconclusive results are not listed. The source made the active and inactive calls. Calls follow the shape of the dose curve; as a rule, active = well fitted curve in the direction sought with a large enough effect; inconclusive = small, poorly fitted or top-dose-only effect, or another doubt; inactive = no such curve, though single readings can be large or run the other way.

Each compound was assayed against Vasopressin V1b receptor (Homo sapiens) (UniProt P47901) (assay: Counterscreen Concentration-Response Assay for Antagonists of the Neuropeptide S Receptor: Vasopressin Receptor Calcium Signal Transduction). Settings: CHO-AVPR1B, vasopressin-stimulated calcium fluorescence, FDSS.
Chain of Vasopressin V1b receptor (Homo sapiens) (P47901 whole entry, looked up): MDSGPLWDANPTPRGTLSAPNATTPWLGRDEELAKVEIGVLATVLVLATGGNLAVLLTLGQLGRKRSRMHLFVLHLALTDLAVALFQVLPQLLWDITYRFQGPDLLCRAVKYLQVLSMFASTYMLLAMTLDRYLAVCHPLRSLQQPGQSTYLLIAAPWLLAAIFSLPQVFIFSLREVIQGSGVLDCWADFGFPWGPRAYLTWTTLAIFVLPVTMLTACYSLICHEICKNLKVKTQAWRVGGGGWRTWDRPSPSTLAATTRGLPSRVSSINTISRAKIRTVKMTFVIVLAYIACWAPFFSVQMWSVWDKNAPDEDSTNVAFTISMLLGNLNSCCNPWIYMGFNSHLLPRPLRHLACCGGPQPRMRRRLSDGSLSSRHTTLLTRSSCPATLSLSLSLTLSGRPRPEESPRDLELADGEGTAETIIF
In short: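 CHO cells stably expressing human AVPR1B, calcium-dye loaded, were given compound, then stimulated with 60 nM vasopressin in HBSS/0.1% BSA. Peak kinetic fluorescence was normalized to DMSO and no-signal controls; AC50 from Hill fits.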

Compound	max response
N=c1c2c(ccn1CCCCc1ccccc1)Oc1ccc3ccccc3c1C2c1ccccc1 (stereo unspecified)	19.5% (inactive)
COc1cccc(C2c3c(ncn(-c4ccc(C(C)(C)C)cc4)c3=N)Oc3ccc4ccccc4c32)c1 (stereo unspecified)	17.5% (inactive)
CCOC(=O)CC(=O)Nc1ncnc2c1C(c1ccccc1)c1c(ccc3ccccc13)O2 (stereo unspecified)	-17.5% (inactive)
COc1cccc(C2c3c(ncn(CCN4CCOCC4)c3=N)Oc3ccc4ccccc4c32)c1 (stereo unspecified)	-2.37% (inactive)
COc1cccc(C2c3c(ncn(Cc4cccs4)c3=N)Oc3ccc4ccccc4c32)c1 (stereo unspecified)	22.2% (inactive)
COc1cccc(C2c3c(ncn(-c4ccccc4OC)c3=N)Oc3ccc4ccccc4c32)c1 (stereo unspecified)	-19.5% (inactive)
N=c1c2c(ncn1-c1ccccc1)Oc1ccc3ccccc3c1C2c1ccc2c(c1)CCO2 (stereo unspecified)	-13.6% (inactive)
COc1ccc(C2c3c(n(CCCc4ccccc4)cnc3=N)Oc3ccc4ccccc4c32)cc1OC (stereo unspecified)	-23.2% (inactive)
COc1cccc(C2c3c(ncn(-c4ccccc4-c4ccccc4)c3=N)Oc3ccc4ccccc4c32)c1 (stereo unspecified)	13.8% (inactive)
CC(C)(C)OC(=O)Nc1ncnc2c1C(c1ccccc1)c1c(ccc3ccccc13)O2 (stereo unspecified)	14.3% (inactive)
CCOC(=O)CCCC(=O)Nc1ncnc2c1C(c1ccccc1)c1c(ccc3ccccc13)O2 (stereo unspecified)	-39.8% (inactive)
O=C1OC(c2ccccc2)(c2ccccc2)N2CCN(C(=O)NCc3ccc(F)cc3)CC12 (stereo unspecified)	22.2% (inactive) and 17.7% (inactive)
COc1ccc(C2c3c(n(Cc4ccccc4)cnc3=N)Oc3ccc4ccccc4c32)cc1OC (stereo unspecified)	-20.3% (inactive)
O=C(Cc1ccccc1)Nc1ncnc2c1C(c1ccccc1)c1c(ccc3ccccc13)O2 (stereo unspecified)	7.19% (inactive)
CCC(C)(CCN1CCOCC1)N(Cc1cc2ccccc2n(C)c1=O)C(=O)C1CCCCC1 (stereo unspecified)	-9.76% (inactive)
Cc1c(P(=S)(c2ccccc2)c2ccccc2)c2ccccc2n1C(=O)Cc1ccccc1	5.72% (inactive)
N=c1c2c(ncn1CCN1CCOCC1)Oc1ccc3ccccc3c1C2c1ccccc1 (stereo unspecified)	25.9% (inactive)
COc1cccc(C2c3c(ncn(-c4ccc(C)cc4)c3=N)Oc3ccc4ccccc4c32)c1 (stereo unspecified)	-0.274% (inactive)
COc1cccc(C2c3c(ncn(-c4ccccc4C)c3=N)Oc3ccc4ccccc4c32)c1 (stereo unspecified)	-2.54% (inactive)
Cc1c(P(=S)(c2ccccc2)c2ccccc2)c2ccccc2n1Cc1ccccc1	0.753% (inactive)
COc1cccc(C2c3c(ncn(-c4ccncc4)c3=N)Oc3ccc4ccccc4c32)c1 (stereo unspecified)	23.2% (inactive)
